Screening results deposited in PubChem BioAssay by several laboratories.
APOBEC3G inh = blocks human APOBEC3G single-stranded DNA deamination; recombinant A3G, ssDNA deamination FAM/TAMRA fluorescence; inhibition, % at 20 µM; actives 0.28% (n = 330,000); Q9HC16;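 active = inhibition of at least 40% at 20 µM, with no more than 30% in the related APOBEC3A deaminase screen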;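 also: plate controls were DMSO wells with A3G for no effect and wells lacking A3G enzyme for full effect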
esBAF inh = inhibitors of esBAF chromatin remodeling in mouse ES cells; Bmi1-luciferase knock-in reporter, 24 h; 100% = twice the neutral-well signal; reporter increase, % at 12.5 µM; actives 2% (n = 350,000); AID 602393; in the data active = activation above about 40%;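 also: 0% = median of the plate's neutral control wells and 100% = double that signal; a rise in the Bmi1 reporter signal indicates esBAF inhibition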
MITF act = increases MITF-driven TRPM1 promoter luciferase signal; actives 0.75% (n = 300,000); AID 588334; SK-MEL-5 TRPM1-promoter luciferase, 24 h; % of positive control, neutral wells = 0; activation, % at 12.5 µM;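 active = mean activation of at least 80% with every replicate also reaching 80%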;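 also: 0% = neutral control wells and 100% = parthenolide positive control wells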
A3A deaminase = human APOBEC3A DNA deaminase inhibition; AID 493011; actives 0.41% (n = 330,000); recombinant A3A, FAM/TAMRA ssDNA deamination fluorescence; P31941; inhibition, % at 20 µM;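 active = at least 40% inhibition at 20 µM here, with at most 30% in a related deaminase screen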;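 also: plate controls were A3A with DMSO for no effect and wells lacking A3A enzyme for full effect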
Wnt bcat act = activates Wnt/beta-catenin signaling in a reporter cell assay | actives 1.2% (n = 300,000) | activation, % at 9.35 µM | activator, plate reader; in the data active = activation above about 30%, passing the limit was not always enough;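 also: 0% = neutral control wells and 100% = positive control wells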
PHOSPHO1 block = PHOSPHO1 (human) inhibition; Q8TCT1; recombinant PHOSPHO1, absorbance phosphatase assay; inhibition, % at 13.3 µM; actives 1.1% (n = 290,000); AID 1565; in the data active = inhibition above about 60%
Target sequence (Q8TCT1 whole entry, looked up): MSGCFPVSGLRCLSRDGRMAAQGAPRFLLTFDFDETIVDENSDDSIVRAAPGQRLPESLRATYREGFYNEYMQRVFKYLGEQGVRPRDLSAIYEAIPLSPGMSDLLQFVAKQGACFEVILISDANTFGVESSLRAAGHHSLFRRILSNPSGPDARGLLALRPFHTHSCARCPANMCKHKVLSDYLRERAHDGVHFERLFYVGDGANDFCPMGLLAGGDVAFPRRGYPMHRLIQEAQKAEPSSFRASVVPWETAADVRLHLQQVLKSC
* hit, by the source's call. Sampled rows, rich in hits. Any-hit rate of the full collection: about 3.6%.

Screening CCCN(c1ccccc1F)S(=O)(=O)c1c[nH]c(C(=O)OC)c1 returned APOBEC3G inh -4, esBAF inh 3, MITF act -6, A3A deaminase 0, Wnt bcat act -1 and PHOSPHO1 block 70*.
For COc1ccccc1NC(=O)CCCC(=O)OCC(=O)c1ccc(F)cc1 the results were APOBEC3G inh -10, MITF act 3, A3A deaminase -4, Wnt bcat act 4 and PHOSPHO1 block 2.
Cc1ccc(C(=O)/C=C/Nc2cccc(O)c2)cc1 was read as APOBEC3G inh -8, esBAF inh -60, MITF act -3, A3A deaminase -4 and PHOSPHO1 block 22.
For O=c1cc(-c2ccsc2)oc2ccc(-c3ccc4cc[nH]c4c3)cc12 the results were APOBEC3G inh -6, esBAF inh 59*, MITF act 115*, A3A deaminase -2 and Wnt bcat act 23.
Screening O=C1C=CC(=O)N1c1cccc(-c2ccccc2)c1 returned APOBEC3G inh 22, MITF act -38, A3A deaminase -5, Wnt bcat act -4 and PHOSPHO1 block 78*.
For O=C(C[C@@H]1C[C@H]2c3cc(NC(=O)NC4CCCC4)ccc3O[C@H]2[C@@H](CO)O1)NCc1ccc2c(c1)OCO2 the results were esBAF inh -1.
For Clc1ccc(-c2nnc(-c3ccccc3)o2)c(Cl)c1 the results were APOBEC3G inh 0, esBAF inh -37, A3A deaminase 1, Wnt bcat act 39* and PHOSPHO1 block -13.
`CNC[C@@H]1Oc2ccc(NC(=O)Nc3ccc(OC)cc3)cc2CC(=O)N([C@@H](C)CO)C[C@@H]1C` gave esBAF inh -4.
`C[C@H](O)C#Cc1cnc2c(c1)C(=O)N([C@H](C)CO)C[C@H](C)[C@@H](CN(C)Cc1cncnc1)O2` gave esBAF inh -3.
C[C@H]1CN([C@@H](C)CO)C(=O)c2cc(NC(=O)c3ccncc3)ccc2O[C@H]1CN(C)C(=O)Nc1ccccc1 was read as esBAF inh -2.
`O=C(COc1cc(Cl)c(Cl)cc1Cl)Nc1cccc(O)c1` gave APOBEC3G inh -5, MITF act 139*, A3A deaminase -2, Wnt bcat act 45* and PHOSPHO1 block -44.
Screening C[C@@H]1CN([C@H](C)CO)C(=O)c2cc(NC(=O)Nc3cccc4ccccc34)ccc2O[C@@H]1CN(C)C(=O)Nc1ccc2c(c1)OCO2 returned esBAF inh 2.
C[C@@H]1CN([C@@H](C)CO)C(=O)CCCn2cc(nn2)CO[C@@H]1CN(C)C(=O)Nc1ccccc1 was read as esBAF inh -7.
`CN(C)CCCNc1ncnc2scc(-c3ccccc3)c12` gave APOBEC3G inh -11, MITF act 1, A3A deaminase -4, Wnt bcat act 40* and PHOSPHO1 block 32.
C[C@@H]1CN([C@H](C)CO)C(=O)c2cc(NC(=O)C3CC3)ccc2O[C@@H]1CN(C)Cc1ccncc1 was read as esBAF inh -9.
COc1ccc(C(=O)NC(=S)NC(C)C)cc1Br was read as APOBEC3G inh -6, esBAF inh 63*, MITF act 49, A3A deaminase -2 and PHOSPHO1 block -22.
`COc1ccc(S(=O)(=O)Nc2ccc3c(c2)C(=O)N([C@@H](C)CO)C[C@@H](C)[C@@H](CN(C)C(=O)NC2CCCCC2)OCCCC[C@@H](C)O3)cc1` gave esBAF inh 13.
For O=C(NCC1CC1)[C@H]1[C@H](CO)[C@H]2Cn3c(ccc(-c4ccncc4)c3=O)[C@@H]1N2CC1CC1 the results were esBAF inh 1.
Screening CCNC(=O)C[C@@H]1CC[C@@H]2[C@H](COC[C@@H](O)CN2C(=O)Nc2ccc(Cl)c(Cl)c2)O1 returned esBAF inh 6.
COCC(=O)Nc1ccc2c(c1)[C@@H]1C[C@@H](CC(=O)NC3CCCCC3)O[C@@H](CO)[C@@H]1O2 was read as esBAF inh -1.
Clc1cc(Cl)c2nc(N3CCCCC3)sc2c1 was read as APOBEC3G inh 2, esBAF inh 53*, MITF act 70, A3A deaminase 1, Wnt bcat act 60* and PHOSPHO1 block 6.
For CCC(=O)N1CCCCN2[C@H](C1)[C@@H](c1ccc(C#Cc3ccccc3F)cc1)[C@@H]2CO the results were esBAF inh -5.
